The results in this text go back to PubChem BioAssay (NCI).

Some test systems named below: SK-MEL-2 melanoma; EKVX NSCLC; SN12C renal; UO-31 renal; TK-10 renal; ACHN renal; CAKI-1 renal; A498 renal; CCRF-CEM leukemia; MOLT-4 leukemia; SR leukemia; RPMI-8226 leukemia; OVCAR-8 ovarian; OVCAR-5 ovarian; OVCAR-4 ovarian; SK-OV-3 ovarian; IGROV1 ovarian; OVCAR-3 ovarian; HS 578T breast; NCI/ADR-RES ovarian.
What all share (assay): NCI-60 one-dose screen, 48 h (100 = growth as untreated, 0 = no growth, -100 = all killed)
Common to all, as to conditions: 10 µM unless noted

About 83,000 compounds went through this panel and 20% of them were active in at least one assay; those are over-represented in the sample as a whole.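 Testing used 96-well plates and a 48-hour single-concentration exposure. Example: -40 means 40% of the starting cells died.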 Values without a mark were called inactive. Activity calls are given as the source filed them. How the source made its calls: active means growth percent below 10; inactive means the rest.

Consider `O=C(NN1C(=O)/C(=C/C=C/c2ccc([N+](=O)[O-])o2)SC1=S)c1ccncc1`, for which the growth was -79.3% (active) in the assay on SK-MEL-2 melanoma; -92% (active) with EKVX NSCLC; -99.9% (active) with SN12C renal; -97.2% (active) with UO-31 renal; -91% (active) with TK-10 renal; -100% (active) in the assay on ACHN renal. Further, the growth in the assay with CAKI-1 renal is -100% (active); in the assay with A498 renal, 18.9%; in the assay on CCRF-CEM leukemia, -43.9% (active); with MOLT-4 leukemia it was -38.8% (active); in the assay on SR leukemia, -24.7% (active); in the assay on RPMI-8226 leukemia, -28.4% (active). Moreover, the growth with OVCAR-8 ovarian is -37.2% (active); in the assay on OVCAR-5 ovarian it was -98.9% (active); in the assay on OVCAR-4 ovarian it was -97.6% (active); with SK-OV-3 ovarian, -99% (active); in the assay with IGROV1 ovarian it was -94.9% (active); with OVCAR-3 ovarian it was -100% (active). Besides, the results for the growth in the assay on HS 578T breast and with NCI/ADR-RES ovarian were -11% (active) and -4.3% (active), respectively.
`COc1ccc(N=Nc2c(N)nn3c(N)c(C#N)c(-c4ccc(C)cc4)nc23)cc1`: the growth with SK-MEL-2 melanoma was 91%; with EKVX NSCLC it was 36.3%; in the assay on SN12C renal it was 57.7%; in the assay on UO-31 renal, 61.1%; in the assay on TK-10 renal, 101%; with ACHN renal it was 56.8%. In addition, the growth with CAKI-1 renal was 17.4%; with A498 renal it was 128%; with CCRF-CEM leukemia, 8.68% (active); with MOLT-4 leukemia, 5.8% (active); in the assay on SR leukemia, 44.6%; in the assay with RPMI-8226 leukemia, 3.4% (active). Further, the growth was 66.3% in the assay with OVCAR-8 ovarian; 99.9% in the assay on OVCAR-5 ovarian; 53.2% in the assay on OVCAR-4 ovarian; 90.2% in the assay on SK-OV-3 ovarian; 33.5% in the assay with IGROV1 ovarian; 15.2% with OVCAR-3 ovarian. For the same molecule, the values for the growth in the assay on HS 578T breast and with NCI/ADR-RES ovarian were 27.7% and 62.2%, respectively.
In the case of `C#CCCCNCCNc1ccnc2cc(Cl)ccc12`, the growth in the assay on SK-MEL-2 melanoma is 98.1%; in the assay with EKVX NSCLC, 70.3%; in the assay on SN12C renal, 74.2%; with UO-31 renal it was 60.8%; in the assay on TK-10 renal, 82.9%; in the assay with ACHN renal, 87.7%. The growth in the assay on CAKI-1 renal is 44.5%; in the assay on A498 renal, 108%; with CCRF-CEM leukemia, 77.6%; in the assay with MOLT-4 leukemia, 65.1%; in the assay on SR leukemia, 2.22% (active); in the assay on RPMI-8226 leukemia, 47.9%. For the same molecule, the growth with OVCAR-8 ovarian is 79.6%; with OVCAR-5 ovarian, 64.3%; in the assay with OVCAR-4 ovarian, 89.8%; with SK-OV-3 ovarian, 103%; with IGROV1 ovarian it was 84.6%; in the assay on OVCAR-3 ovarian it was 85.8%. Further, the growth with HS 578T breast was 91.8%; in the assay on NCI/ADR-RES ovarian, 68.8%.
Consider `C=CCSc1nnc(-c2ccc(-c3nc4ccc(Cl)cc4[nH]3)cc2)o1`, for which the growth in the assay with SK-MEL-2 melanoma was 38.7%; in the assay on EKVX NSCLC, 60.8%; in the assay with SN12C renal, 63.1%; in the assay with UO-31 renal, 78.4%; with TK-10 renal, 90.3%; in the assay on ACHN renal, 78.8%. Moreover, the growth in the assay on CAKI-1 renal is 49.2%; in the assay on A498 renal it was 106%; with CCRF-CEM leukemia it was 37.1%; in the assay on MOLT-4 leukemia it was 48.9%; in the assay with SR leukemia, 23.7%; in the assay on RPMI-8226 leukemia, 55.2%. Further, the growth in the assay with OVCAR-8 ovarian is 63.9%; in the assay with OVCAR-5 ovarian, 76.8%; in the assay with OVCAR-4 ovarian it was 66.5%; in the assay with SK-OV-3 ovarian, 88.8%; in the assay with IGROV1 ovarian, 59.6%; in the assay on OVCAR-3 ovarian, 34%. For the same molecule, the growth was 36.2% in the assay on HS 578T breast and 54.3% with NCI/ADR-RES ovarian.
Consider `COc1sc(/C=N/NC(=O)c2[nH]c3ccc(Br)cc3c2-c2ccccc2)cc1Br`, for which the growth with SK-MEL-2 melanoma is 15.4%; in the assay on EKVX NSCLC it was 13.5%; with SN12C renal, 5.93% (active); with UO-31 renal it was 31.1%; in the assay with TK-10 renal it was 64.6%; in the assay on ACHN renal, 7.58% (active). Besides, the growth in the assay on CAKI-1 renal is 15.2%; in the assay on A498 renal, 134%; in the assay with CCRF-CEM leukemia it was 6.23% (active); in the assay on MOLT-4 leukemia, -2.1% (active); in the assay with SR leukemia it was 4.82% (active); in the assay on RPMI-8226 leukemia, 9.25% (active). In addition, the growth with OVCAR-8 ovarian was 12%; with OVCAR-5 ovarian, 0.79% (active); in the assay on OVCAR-4 ovarian, 41.9%; with SK-OV-3 ovarian, 40.2%; in the assay with IGROV1 ovarian, 11.8%; in the assay on OVCAR-3 ovarian, -0.827% (active). Besides, the figures for the growth in the assay on HS 578T breast and in the assay with NCI/ADR-RES ovarian were 20.7% and -64.9% (active), respectively.
As to `Cc1cc(C(NC(=O)CCCCCNc2cccc3c2C(=O)N(C2CCC(=O)CC2=O)C3=O)c2cccc(N(C)C)c2)c(O)c2ncccc12` (stereo not given), the growth was -1.61% (active) in the assay with SK-MEL-2 melanoma; 7.79% (active) in the assay on EKVX NSCLC; 10.2% in the assay with SN12C renal; 8.84% (active) in the assay with UO-31 renal; 42.4% with TK-10 renal; 14.7% in the assay with ACHN renal. Moreover, the growth was 19.4% in the assay on CAKI-1 renal; 26.9% with A498 renal; -19.4% (active) in the assay with CCRF-CEM leukemia; -0.125% (active) with MOLT-4 leukemia; 25.3% in the assay with SR leukemia; 15.6% in the assay with RPMI-8226 leukemia. The growth was 2.18% (active) with OVCAR-8 ovarian; 38.1% in the assay on OVCAR-5 ovarian; 33.2% in the assay on OVCAR-4 ovarian; -2.15% (active) with SK-OV-3 ovarian; 1.63% (active) with IGROV1 ovarian; 16.3% with OVCAR-3 ovarian. Moreover, the growth in the assay with HS 578T breast was 19.6%; in the assay on NCI/ADR-RES ovarian, 50.6%.
Take `O=c1[nH]c2ccccc2cc1CSc1ccccc1Nc1nccc(-c2ccc3c(c2)OCO3)n1`: the growth with SK-MEL-2 melanoma was 96.7%; with EKVX NSCLC it was 86.6%; in the assay with SN12C renal it was 57%; in the assay on UO-31 renal, 77.6%; in the assay with TK-10 renal it was 107%; in the assay with ACHN renal, 51.6%. Besides, the growth was 16% in the assay on CAKI-1 renal; 126% in the assay with A498 renal; 101% in the assay with CCRF-CEM leukemia; 93.6% in the assay on MOLT-4 leukemia; 103% in the assay with SR leukemia; 92.2% with RPMI-8226 leukemia. For the same molecule, the growth in the assay on OVCAR-8 ovarian was 46.8%; in the assay with OVCAR-5 ovarian, 99.5%; in the assay with OVCAR-4 ovarian it was 25.4%; in the assay on SK-OV-3 ovarian it was 82.7%; in the assay on IGROV1 ovarian, 99.2%; in the assay on OVCAR-3 ovarian it was 83.9%. Also, the growth was 34.7% with HS 578T breast and 53.1% in the assay with NCI/ADR-RES ovarian.
